In PubChem BioAssay AID1347423 (Functional Genomics Laboratory (NCATS/FGL), 2020):
Out of some 52,000 sequences screened, about 210 (0.4%) were called active. Shown is part of a subset that was picked to be rich in actives. Values without a mark were called inactive.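 How the source made its calls: active means gene whose silencing raises cell survival under the drug, median off-target-corrected z-score across its silencing RNAs 2 or more; inactive means the rest.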

Assay: Resistance to Poly (ADP-Ribose) Polymerase inhibitor: Gene Identification via Genome-wide siRNA Screen
Details: mouse BRCA2 R2336H ES cells, olaparib, CellTiter-Glo viability; hits give high values
Procedure, shortened: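 Mouse BRCA2 R2336H ES cells were reverse-transfected with siRNA (20 nM final), treated at 48 h with 500 nM olaparib, and read by CellTiter-Glo after 72 h. Scores: MAD-based z per siRNA, median per gene, seed off-target correction.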

Row | Sequence | z-score
1 | GCUUACCUUGACCAACCUCTT against Chrng | 1.84 (active)
2 | CCCUGAACGAAUAAUCGGCTT against Cbx3 | -0.637
3 | GCGUGCAGCCCUCAAUGAATT against Ppp2r5b | 1.44 (active)
4 | GGAAAAGAUACGGAAGAUUTT against Acpp | 0.216 (active)
5 | GCUACUGAGUUAUAGAAAGTT against Olfr1316 | 0.323
6 | CCAAGUUCACAAUUGUUCUTT against Gm457 | -0.19
7 | GGCAAAAAAAACUGCUAUATT against Gpr128 | 0.0555 (active)
8 | CCUUUUUCUGGAUUGGAAUTT against Klrd1 | 1.78 (active)
9 | GCUUAAGGACGCAUUGAAATT against Pthlh | -0.0187
10 | GCAACAUUAGGAUUUAUAGTT against 1110032E23Rik | -0.366
11 | GGUACCGGAAAGGAAGUGUTT against Grm1 | -0.666
12 | CCGUGCCAAUAGUUCUGCUTT against Dpp4 | 0.286
13 | GCUCUGCUAGUCAACUGCATT against Nrip2 | 0.681
14 | GGAAGAAAACAUGGAAGAATT against Usp47 | 3.28 (active)
15 | CCCUAAUAGAACUAAUGAATT against Kpnb1 | -3.47
16 | GGAGAACGAAAGGAUGAAATT against Rpusd4 | -1.09
17 | CACUCUUGAUACAAAUGAGTT against Ifna6T | 0.264
18 | CCUCUAGUAAAGAAAUAGATT against 2610019N13Rik | -2.5
19 | GCUCUACUGCUUCCUUGUUTT against Olfr973 | -2.32
20 | GGAUGAAAUUAACUCUGAATT against Adprt1 | 2.49 (active)
21 | GGAUCGCUCAUGGAUAUUUTT against Fus | -0.22 (active)
22 | GGACUGGUUCUUCAGUACCTT against Cradd | 2.24
23 | GCCCUUUGGAUAACAGUGATT against Sufu | -0.968
24 | GGUCAAUUCCCAUACCCUGTT against Trfr2 | 0.815
25 | GCUGUCUGAUUCUGAGGUGTT against Slc6a1 | -0.947
26 | UCUGGAGUCUUAUCAAGGATT against 2210020M01Rik | -0.752
27 | GGCUGAAGCAGUCUGUUGCTT against Rpp14 | -0.655

Row | Sequence | z-score
28 | GCCCAUGAAUUUUUACUUATT against C330019G07Rik | 0.714
29 | GGUUGCUUGGAAUUAAAAGTT against Klhl1 | 1.01 (active)
30 | GGGUAUCUUCUGGAAAACATT against Angptl4 | 0.203
31 | GGGUGUAUUCUGCUUUGUATT against 2600013N14Rik | -1.3
32 | GACGGUGGGACUCACUGUUTT against Ors6 | -0.403
33 | GGUUUGAAAUCAGCAUGAUTT against A530065I17Rik | -0.647
34 | GGAAAUCUUACAGACUGAGTT against Grid2 | 2.5 (active)
35 | GGAAGACCUGAUUGGAAAATT against Trpm1 | 0.553
36 | AACAGCAUCUUUGUGGUCCTT against Ins1 | -0.451
37 | GGUGGCAUGUCAUUGCUUCTT against Igf2 | 1.16
38 | GGAAAGGACCACCUAAGUUTT against Pde6g | -2.22 (active)
39 | GGAGCAACAGCCAAAUACCTT against 1700001F22Rik | 0.124
40 | GGCUGUAAUGAGGACUGAUTT against Deb1 | -1.92
41 | GGAAAUUCAGCAUGGAGCCTT against Vgll4 | -0.472
42 | GAAUCUAAAGAUGAACACCTT against 0610009B22Rik | -0.48
43 | GGACCUCAGCGAAGACAAUTT against BC034097 | 2.03 (active)
44 | GGACAAGGAUAGUAGUAAGTT against Adprt1 | 3.83 (active)
45 | GCCUUAAGUGGAUUUAGGATT against Hist1h2ae | 1.22
46 | GGAGUUUGCCACAAUUGUUTT against 2810408E11Rik | -1.26
47 | GGAGAUAAAGUCUUAUCACTT against 9130017N09Rik | 0.803
48 | CGUUGAUUUCCAAAGCUGUTT against Kcnc2 | 0.168
49 | GCACGUGGGCUAUUCCUACTT against Gria1 | 2.78 (active)
50 | CCGCACAGACCAUAGUAGATT against 1700121L12Rik | 0.0169
51 | GGUAUUCUCUAAGAAGGAGTT against Ccbl1 | -0.635
52 | CGGCAGUGUUAAAACAUGATT against Fgfr2 | 0.114
53 | CGGCCUAUCUCUUGGUUUATT against Usp18 | 2.69 (active)
54 | GCGCAAGUACCUCAAGAGUTT against Grem2 | 0.717

Row | Sequence | z-score
55 | GCUUGAUCAACAAGUGGAGTT against Nup62 | -1.64
56 | UCUCCUUCCUAACUUCAACTT against E030010A14 | 0.4
57 | GGCUAGAGACUUGGUUUUUTT against E430025L02Rik | 1.23
58 | CGAUGUUUUCAUGAACGACTT against 0610012D17Rik | 0.421
59 | GGCGAUCUAUCACACUGUGTT against Chst7 | 1.39
60 | GGAUAUUCUUCCAGUCUUUTT against MGC118154 | -1.48
61 | GGUGAUAUUAUACAUUCACTT against Rnd1 | 0.43
62 | GGAGGUCCAGCUGUUCAUGTT against Kcnn4 | 2.89
63 | GGAACACCGAACAUAAAUATT against Gm610 | -0.526
64 | GCUAGUGGUAAGUCAACCATT against D6Ertd349e | -0.584
65 | GCAUCUUCGAGGUUUCAAATT against BC006583 | 2.47
66 | GCAACAGGUUAGCGAAACCTT against Bid3 | 0.43 (active)
67 | CCCGGAACUUAACUCUGUATT against LOC381438 | -0.264
68 | GCCGACGUAGUGACAUUCUTT against Crybb3 | -1.17
69 | CCACAGCCAAAUGCACAAGTT against Gm1631 | -0.237
70 | GGACCUAGAGGAAGUGAAATT against Apoa1 | 2.05 (active)
71 | GGAAAAAUGGGAGUUUGAATT against 4932423M01Rik | -0.322
72 | GGCACCUAAAUUCUUGAAUTT against Hspb6 | -0.361
73 | CCAAAACAACCACAAGUAGTT against A930006D11 | -2.39
74 | GGCCAUCAGAUAGUUUAAUTT against AW551984 | -0.3
75 | GGCCAGGAGAAGAAGAUACTT against E130014J05Rik | 4.51 (active)
76 | CGUAGCAAUCUUGGUUGCUTT against Hoxa3 | 0.734
77 | GCUGACCCAGCUAUGUACUTT against 4930519N13Rik | -0.26
78 | GGGCAUACAUAUAACCUAUTT against Plekhc1 | 0.785
79 | GGCUAAUGUGCUCUCUCAUTT against Olfr644 | 1.28
80 | CCCUCCAAGAUAGAAGCGGTT against 2610021K21Rik | 0.124
81 | GGGUGAAAAGCAUUUCUGUTT against MGI:1923902 | 1.38

Row | Sequence | z-score
82 | GGUCUACGAGUUUAUUGCUTT against Phc1 | 0.722
83 | GGAGAAGAAGCAGAGAGAATT against C530028I08Rik | -0.263
84 | GGGACAUACAUAUCCUCCUTT against 1300013D05Rik | 1.31
85 | GGUCCCAGUGUCAUGUCUUTT against Cdipt | 0.00151
86 | GGAUCACUACCAUGAAAACTT against Bace1 | -0.551
87 | GGAUUAAUUAAUACUUGGCTT against 3010033P07Rik | 0.03
88 | GCCACCUCAAUGAAAGGAGTT against Slc23a1 | 0.609
89 | GGAUAACCUUAACUUCUGATT against 2810449C13Rik | 2.16
90 | GGAAGAGAGGACCAUGAAGTT against Usp18 | 2.69 (active)
91 | GGAUUGUGCUGUGAAACAUTT against Pilrb | -1.98
92 | CCCUGACGAAGCCAUACAUTT against Bcor | -1.33
93 | GCCGUUUUAUUCACGUGAATT against 1810033M07Rik | -0.105
94 | GCUUCACAAGCAGUGUACUTT against Slc37a1 | 1.96 (active)
95 | GCAACACAUUUGAACCACUTT against Usp15 | 2.9 (active)
96 | GCUUAAAGAUCGAUCCCGCTT against Slc38a4 | 0.666
97 | GCUCUCACACCCUUAUGUATT against Sdfr1 | -1.45
98 | CCAUGACAUUUCCUAAGUUTT against B130022O04Rik | -2.2
99 | GGUGGUGUUUCAUAAGAUGTT against Rragc | 0.792
100 | GGAUGCUGUAACACUUUAUTT against Bcl6 | -1.71
101 | CGGGAACUCACCGAAAAGATT against 4921521N14Rik | 0.566
102 | CCCUACCUUGAACGAGUACTT against Apoa1 | 0.773 (active)
103 | GGAACAUUACAAAAGCUCUTT against Slfn1 | -0.715
104 | CGAUGAGAUGCGUAUUGAGTT against Card11 | -0.977
105 | GGAAGAGAAAGACCUGAGATT against Glra1 | -0.8
